Reference: ChEMBL document CHEMBL1961873, “Compounds: GSK PKIS; Assays: Nanosyn kinase panel” (2012)

Tests used:
[1] = target: Tyrosine-protein kinase receptor UFO (Homo sapiens) (UniProt P30530); settings: at 1 µM
[2] = target: Tyrosine-protein kinase Blk (Homo sapiens) (UniProt P51451); settings: at 0.1 µM
[3] = target: Tyrosine-protein kinase Blk (Homo sapiens) (UniProt P51451); settings: at 1 µM
[4] = target: T1, Cytoplasmic tyrosine-protein kinase BMX (Homo sapiens) (UniProt P51813); settings: at 0.1 µM
T1 sequence (whole entry): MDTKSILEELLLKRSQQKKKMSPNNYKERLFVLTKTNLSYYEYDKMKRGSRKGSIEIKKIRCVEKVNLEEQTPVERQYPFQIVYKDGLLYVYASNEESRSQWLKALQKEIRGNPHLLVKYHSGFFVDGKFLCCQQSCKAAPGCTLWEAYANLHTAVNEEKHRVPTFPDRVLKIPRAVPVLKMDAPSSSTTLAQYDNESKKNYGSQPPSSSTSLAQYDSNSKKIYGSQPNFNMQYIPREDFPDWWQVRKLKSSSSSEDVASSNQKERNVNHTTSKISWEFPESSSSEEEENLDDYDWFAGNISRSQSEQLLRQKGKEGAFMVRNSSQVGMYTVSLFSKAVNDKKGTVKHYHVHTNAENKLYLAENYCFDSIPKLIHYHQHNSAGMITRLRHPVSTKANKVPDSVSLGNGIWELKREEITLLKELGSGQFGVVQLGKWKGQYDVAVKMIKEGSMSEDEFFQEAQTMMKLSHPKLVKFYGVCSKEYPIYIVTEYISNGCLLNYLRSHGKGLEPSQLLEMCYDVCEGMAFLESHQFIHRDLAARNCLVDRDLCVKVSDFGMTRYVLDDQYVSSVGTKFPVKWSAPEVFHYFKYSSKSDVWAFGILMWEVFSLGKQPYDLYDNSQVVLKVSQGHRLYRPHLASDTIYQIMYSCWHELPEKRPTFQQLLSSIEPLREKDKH

[5] = target: T1, Cytoplasmic tyrosine-protein kinase BMX (Homo sapiens); settings: at 1 µM
[6] = target: Protein-tyrosine kinase 6 (Homo sapiens) (UniProt Q13882); settings: at 0.1 µM
[7] = target: Protein-tyrosine kinase 6 (Homo sapiens) (UniProt Q13882); settings: at 1 µM
[8] = target: Tyrosine-protein kinase BTK (Homo sapiens) (UniProt Q06187); settings: at 0.1 µM
[9] = target: Tyrosine-protein kinase BTK (Homo sapiens) (UniProt Q06187); settings: at 1 µM
[10] = target: Tyrosine-protein kinase CSK (Homo sapiens) (UniProt P41240); settings: at 0.1 µM
Tyrosine-protein kinase CSK (Homo sapiens), sequence (P41240 2-450 limits assumed): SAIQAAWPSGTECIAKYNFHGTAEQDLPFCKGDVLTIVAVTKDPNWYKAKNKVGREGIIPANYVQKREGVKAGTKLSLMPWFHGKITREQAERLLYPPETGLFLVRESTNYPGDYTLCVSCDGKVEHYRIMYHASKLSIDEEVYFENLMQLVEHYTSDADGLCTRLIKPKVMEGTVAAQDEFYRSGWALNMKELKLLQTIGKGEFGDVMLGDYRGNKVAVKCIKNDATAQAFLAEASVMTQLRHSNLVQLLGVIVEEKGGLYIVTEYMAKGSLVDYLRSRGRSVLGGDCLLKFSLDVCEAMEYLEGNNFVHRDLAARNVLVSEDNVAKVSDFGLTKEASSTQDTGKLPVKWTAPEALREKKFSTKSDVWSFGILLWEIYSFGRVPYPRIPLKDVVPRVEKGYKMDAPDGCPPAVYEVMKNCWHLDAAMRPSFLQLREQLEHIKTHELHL

[11] = target: Tyrosine-protein kinase CSK (Homo sapiens) (UniProt P41240); settings: at 1 µM
[12] = target: T2, Discoidin domain-containing receptor 2 (Homo sapiens) (UniProt Q16832); settings: at 0.1 µM
T2 sequence (whole entry): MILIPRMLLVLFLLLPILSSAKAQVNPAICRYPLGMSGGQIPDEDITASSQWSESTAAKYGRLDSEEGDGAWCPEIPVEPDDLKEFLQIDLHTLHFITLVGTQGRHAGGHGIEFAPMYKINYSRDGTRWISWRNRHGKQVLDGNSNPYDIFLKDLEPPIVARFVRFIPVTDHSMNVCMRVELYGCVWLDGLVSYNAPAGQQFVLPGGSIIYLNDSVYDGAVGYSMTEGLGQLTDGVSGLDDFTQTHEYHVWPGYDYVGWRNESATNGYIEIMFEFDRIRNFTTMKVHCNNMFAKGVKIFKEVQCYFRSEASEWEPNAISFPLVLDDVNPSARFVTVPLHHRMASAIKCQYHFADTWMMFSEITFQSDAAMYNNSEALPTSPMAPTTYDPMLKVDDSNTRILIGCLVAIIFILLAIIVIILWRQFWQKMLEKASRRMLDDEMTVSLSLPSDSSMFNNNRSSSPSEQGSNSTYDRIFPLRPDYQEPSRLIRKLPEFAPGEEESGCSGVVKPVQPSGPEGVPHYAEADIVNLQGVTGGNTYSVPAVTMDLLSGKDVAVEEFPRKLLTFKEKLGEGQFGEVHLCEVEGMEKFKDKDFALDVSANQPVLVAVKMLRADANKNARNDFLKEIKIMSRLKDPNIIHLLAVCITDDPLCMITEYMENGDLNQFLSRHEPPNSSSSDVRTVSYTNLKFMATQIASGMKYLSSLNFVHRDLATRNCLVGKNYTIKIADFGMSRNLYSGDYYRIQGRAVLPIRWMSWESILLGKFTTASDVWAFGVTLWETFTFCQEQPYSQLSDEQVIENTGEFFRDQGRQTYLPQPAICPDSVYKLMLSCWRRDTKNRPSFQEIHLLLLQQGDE

[13] = target: T2, Discoidin domain-containing receptor 2 (Homo sapiens); settings: at 1 µM
[14] = target: Epidermal growth factor receptor (Homo sapiens) (UniProt P00533); settings: at 0.1 µM
Epidermal growth factor receptor (Homo sapiens), sequence (P00533 whole entry): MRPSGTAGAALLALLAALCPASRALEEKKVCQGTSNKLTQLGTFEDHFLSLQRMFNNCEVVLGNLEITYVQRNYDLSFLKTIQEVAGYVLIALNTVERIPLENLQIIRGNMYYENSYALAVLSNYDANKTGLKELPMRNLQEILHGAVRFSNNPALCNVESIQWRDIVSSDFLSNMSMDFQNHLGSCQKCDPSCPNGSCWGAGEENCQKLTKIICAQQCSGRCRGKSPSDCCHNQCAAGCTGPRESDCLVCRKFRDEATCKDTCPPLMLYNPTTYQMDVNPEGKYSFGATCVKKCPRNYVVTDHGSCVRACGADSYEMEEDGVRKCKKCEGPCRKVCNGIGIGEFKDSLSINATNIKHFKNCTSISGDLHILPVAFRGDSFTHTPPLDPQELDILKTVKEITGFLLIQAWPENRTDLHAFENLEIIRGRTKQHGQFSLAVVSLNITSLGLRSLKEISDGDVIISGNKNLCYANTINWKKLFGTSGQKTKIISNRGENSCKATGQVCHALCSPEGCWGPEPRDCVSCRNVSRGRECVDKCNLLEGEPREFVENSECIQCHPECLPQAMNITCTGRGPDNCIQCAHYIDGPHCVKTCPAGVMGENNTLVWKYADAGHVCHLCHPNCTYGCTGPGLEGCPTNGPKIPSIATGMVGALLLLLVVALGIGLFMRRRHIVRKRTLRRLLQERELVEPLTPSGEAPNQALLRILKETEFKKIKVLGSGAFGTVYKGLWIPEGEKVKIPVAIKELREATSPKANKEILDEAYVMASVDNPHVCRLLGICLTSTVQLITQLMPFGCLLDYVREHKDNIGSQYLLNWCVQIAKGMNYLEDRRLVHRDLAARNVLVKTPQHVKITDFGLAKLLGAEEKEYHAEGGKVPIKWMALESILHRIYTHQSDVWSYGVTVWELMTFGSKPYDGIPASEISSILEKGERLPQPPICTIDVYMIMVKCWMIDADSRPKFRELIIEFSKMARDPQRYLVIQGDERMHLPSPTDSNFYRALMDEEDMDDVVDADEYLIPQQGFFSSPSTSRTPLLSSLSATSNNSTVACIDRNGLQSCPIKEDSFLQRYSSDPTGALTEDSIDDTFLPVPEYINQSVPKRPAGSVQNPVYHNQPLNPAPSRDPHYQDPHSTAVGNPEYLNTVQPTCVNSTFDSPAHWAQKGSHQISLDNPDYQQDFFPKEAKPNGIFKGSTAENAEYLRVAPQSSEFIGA

[15] = target: Epidermal growth factor receptor (Homo sapiens) (UniProt P00533); settings: at 1 µM
[16] = test system: Epidermal growth factor receptor (Homo sapiens), P00533 [L858R]; settings: at 0.1 µM
Epidermal growth factor receptor (Homo sapiens), P00533 [L858R], sequence (P00533 whole entry L858R): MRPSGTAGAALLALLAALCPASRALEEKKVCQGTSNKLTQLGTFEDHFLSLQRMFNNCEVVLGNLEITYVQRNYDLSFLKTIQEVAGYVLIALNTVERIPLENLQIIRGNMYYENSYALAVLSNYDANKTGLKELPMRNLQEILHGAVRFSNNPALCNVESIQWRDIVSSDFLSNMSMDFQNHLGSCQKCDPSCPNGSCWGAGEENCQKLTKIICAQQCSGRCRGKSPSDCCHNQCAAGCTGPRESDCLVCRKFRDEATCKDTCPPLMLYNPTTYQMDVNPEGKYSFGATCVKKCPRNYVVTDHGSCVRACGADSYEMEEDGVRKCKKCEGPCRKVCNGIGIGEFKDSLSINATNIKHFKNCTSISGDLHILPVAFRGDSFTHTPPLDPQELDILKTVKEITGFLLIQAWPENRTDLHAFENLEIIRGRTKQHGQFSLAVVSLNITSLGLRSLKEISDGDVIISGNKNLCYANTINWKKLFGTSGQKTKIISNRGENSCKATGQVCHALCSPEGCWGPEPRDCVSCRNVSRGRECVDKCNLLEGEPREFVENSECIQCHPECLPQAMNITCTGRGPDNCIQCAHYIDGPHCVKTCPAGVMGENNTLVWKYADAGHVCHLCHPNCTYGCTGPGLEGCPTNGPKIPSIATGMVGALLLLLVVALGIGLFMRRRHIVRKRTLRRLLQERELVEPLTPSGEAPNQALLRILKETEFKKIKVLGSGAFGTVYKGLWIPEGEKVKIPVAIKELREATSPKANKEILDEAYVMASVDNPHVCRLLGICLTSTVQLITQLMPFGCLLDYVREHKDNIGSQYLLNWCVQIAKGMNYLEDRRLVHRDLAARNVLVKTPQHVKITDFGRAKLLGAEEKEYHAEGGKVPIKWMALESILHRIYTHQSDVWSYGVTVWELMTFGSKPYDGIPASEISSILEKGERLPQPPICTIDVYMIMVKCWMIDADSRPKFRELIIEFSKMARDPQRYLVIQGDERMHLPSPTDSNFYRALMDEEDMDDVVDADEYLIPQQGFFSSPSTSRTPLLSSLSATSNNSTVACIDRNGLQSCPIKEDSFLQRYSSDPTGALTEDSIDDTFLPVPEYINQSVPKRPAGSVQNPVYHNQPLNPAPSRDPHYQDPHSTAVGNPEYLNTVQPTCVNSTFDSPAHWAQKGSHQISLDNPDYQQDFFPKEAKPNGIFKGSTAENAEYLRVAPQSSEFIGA

[17] = test system: Epidermal growth factor receptor (Homo sapiens), P00533 [L858R]; settings: at 1 µM
[18] = test system: Epidermal growth factor receptor (Homo sapiens), P00533 [L861Q]; settings: at 0.1 µM
Epidermal growth factor receptor (Homo sapiens), P00533 [L861Q], sequence (P00533 whole entry L861Q): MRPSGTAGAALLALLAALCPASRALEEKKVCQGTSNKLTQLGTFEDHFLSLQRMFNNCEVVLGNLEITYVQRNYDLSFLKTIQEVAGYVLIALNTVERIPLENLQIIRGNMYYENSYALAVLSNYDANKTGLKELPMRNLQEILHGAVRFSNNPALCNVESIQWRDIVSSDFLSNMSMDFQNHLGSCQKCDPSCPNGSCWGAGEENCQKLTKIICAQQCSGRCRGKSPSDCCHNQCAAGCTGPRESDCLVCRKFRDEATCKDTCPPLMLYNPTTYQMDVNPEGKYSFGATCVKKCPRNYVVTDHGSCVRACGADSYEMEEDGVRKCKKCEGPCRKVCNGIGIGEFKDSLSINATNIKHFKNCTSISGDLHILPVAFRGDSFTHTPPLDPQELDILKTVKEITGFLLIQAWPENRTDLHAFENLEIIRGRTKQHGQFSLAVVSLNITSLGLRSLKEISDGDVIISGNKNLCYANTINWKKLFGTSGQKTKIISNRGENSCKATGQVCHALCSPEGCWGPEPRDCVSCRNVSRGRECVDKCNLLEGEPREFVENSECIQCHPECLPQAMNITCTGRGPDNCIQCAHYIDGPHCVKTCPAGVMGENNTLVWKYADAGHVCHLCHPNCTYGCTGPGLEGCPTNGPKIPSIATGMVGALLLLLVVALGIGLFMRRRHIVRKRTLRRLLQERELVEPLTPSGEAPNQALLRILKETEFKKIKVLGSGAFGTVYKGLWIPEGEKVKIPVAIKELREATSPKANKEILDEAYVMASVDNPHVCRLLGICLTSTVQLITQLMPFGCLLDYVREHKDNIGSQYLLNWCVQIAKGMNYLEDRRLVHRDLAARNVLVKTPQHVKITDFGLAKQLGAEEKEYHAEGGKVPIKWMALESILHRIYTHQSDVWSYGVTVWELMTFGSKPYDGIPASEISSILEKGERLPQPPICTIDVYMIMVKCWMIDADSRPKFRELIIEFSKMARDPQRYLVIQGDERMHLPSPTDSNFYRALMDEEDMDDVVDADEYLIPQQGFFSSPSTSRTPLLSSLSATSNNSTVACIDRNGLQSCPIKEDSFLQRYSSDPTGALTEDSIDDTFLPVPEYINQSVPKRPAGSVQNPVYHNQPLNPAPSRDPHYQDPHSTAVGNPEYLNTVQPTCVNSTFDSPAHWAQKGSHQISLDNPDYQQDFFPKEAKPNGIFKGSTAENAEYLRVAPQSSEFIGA

[19] = test system: Epidermal growth factor receptor (Homo sapiens), P00533 [L861Q]; settings: at 1 µM
[20] = test system: Epidermal growth factor receptor (Homo sapiens), P00533 [T790M]; settings: at 0.1 µM

Tyrosine-protein kinase receptor UFO (Homo sapiens), sequence (P30530 whole entry): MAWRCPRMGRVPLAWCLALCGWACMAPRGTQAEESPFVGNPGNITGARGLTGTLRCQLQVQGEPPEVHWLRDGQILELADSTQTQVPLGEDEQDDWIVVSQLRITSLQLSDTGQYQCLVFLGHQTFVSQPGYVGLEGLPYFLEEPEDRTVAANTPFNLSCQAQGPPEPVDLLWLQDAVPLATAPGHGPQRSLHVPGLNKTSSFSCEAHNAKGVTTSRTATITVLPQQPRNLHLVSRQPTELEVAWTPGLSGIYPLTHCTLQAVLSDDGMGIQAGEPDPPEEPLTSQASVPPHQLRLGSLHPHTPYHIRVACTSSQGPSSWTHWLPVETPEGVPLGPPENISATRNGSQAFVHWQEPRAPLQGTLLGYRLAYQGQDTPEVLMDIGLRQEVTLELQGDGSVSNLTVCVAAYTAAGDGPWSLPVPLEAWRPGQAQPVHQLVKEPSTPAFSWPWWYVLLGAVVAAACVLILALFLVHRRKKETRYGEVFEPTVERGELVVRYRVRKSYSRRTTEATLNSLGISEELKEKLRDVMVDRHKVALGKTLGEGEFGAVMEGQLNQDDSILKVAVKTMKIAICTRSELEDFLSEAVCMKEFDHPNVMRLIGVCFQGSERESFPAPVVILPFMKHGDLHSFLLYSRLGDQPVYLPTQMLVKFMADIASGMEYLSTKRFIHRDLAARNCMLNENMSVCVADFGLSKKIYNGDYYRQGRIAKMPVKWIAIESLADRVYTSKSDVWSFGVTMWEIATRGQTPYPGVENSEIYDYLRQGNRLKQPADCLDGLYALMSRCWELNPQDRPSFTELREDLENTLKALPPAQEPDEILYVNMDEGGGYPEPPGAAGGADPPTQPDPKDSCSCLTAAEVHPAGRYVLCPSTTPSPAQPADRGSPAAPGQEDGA

SMILES | inhibition [1] | inhibition [2] | inhibition [3] | inhibition [4] | inhibition [5] | inhibition [6] | inhibition [7] | inhibition [8] | inhibition [9] | inhibition [10] | inhibition [11] | inhibition [12] | inhibition [13] | inhibition [14] | inhibition [15] | inhibition [16] | inhibition [17] | inhibition [18] | inhibition [19] | inhibition [20]
COc1ccc2cc(-c3c(-c4ccncc4)nc(-c4ccc([S+](C)[O-])cc4)n3C)ccc2c1 (configuration not stated) | -3.32% | 1.88% | 6.67% | 4.9% | 3.64% | 8.25% | 42% | 0.83% | 1.4% | 1.52% | -2.89% | 1.35% | 3.95% | 6.79% | 3.4% | 2.1% | 0.76% | 1.88% | 1.02% | -0.14%
COc1ccc(COc2ccc(Cc3cnc(N)nc3N)cc2OC)cc1 | 8.25% | 0.45% | 0.47% | 0.39% | 2.06% | -1.66% | -1.6% | 0.23% | 3.61% | 0.54% | -3.17% | 8.57% | 8.13% | -0.51% | 5.41% | 0.93% | -1.26% | -1.47% | -1.95% | –
CCn1c(-c2nonc2N)nc2c(N3CCCC3)nccc21 | 4.04% | -1.15% | -2.43% | -2.04% | -1.4% | -1.28% | -2.02% | 0.03% | -1.53% | -7.4% | -3.39% | 0.93% | 1.39% | 9.47% | 13% | -0.34% | -1.9% | 0.82% | 2.63% | -1.01%
COc1cc(C)c(NC(=O)CN(C)C)cc1Nc1nc(Nc2cccc(F)c2C(N)=O)c2cc[nH]c2n1 | 63.7% | 0.68% | 4.45% | 0.07% | 2.64% | 3.06% | 23.8% | 0.31% | 0.16% | 1.05% | -0.35% | 2.03% | 0.4% | -1.1% | 5.3% | 1.75% | 6.19% | 2.96% | 5% | 5.98%
O=C(Nc1n[nH]c2nc(-c3ccco3)c(Br)cc12)C1CC1 | -1.16% | 3.07% | 20.5% | 7.33% | 4.58% | 6.01% | 3.67% | -0.13% | 4.11% | 6.94% | 4.14% | 0.37% | 2.85% | 2.5% | 5.12% | 3.62% | 0.54% | 0.96% | 1.89% | 1.4%
O=C1NC(=O)C(N2CCc3ccccc32)=C1c1ccc(Cl)cc1 | -2.89% | 2.66% | 4.59% | -0.48% | 5.82% | 4.84% | 4.71% | 0.29% | 0.58% | 3.38% | 0.75% | 3.2% | 8.8% | -0.66% | 3.22% | -1.38% | 5.23% | 4.7% | 2.74% | 2.82%
CC1=C(C(=O)Nc2ccc3[nH]ncc3c2)C(c2ccc3ccccc3c2)CC(=O)N1 (configuration not stated) | -3.18% | 13.4% | 58.5% | -1.63% | 3.91% | 3.76% | 6.55% | 0.23% | 11.4% | 4.44% | 8.49% | 1.3% | 0.24% | 1.29% | 5.76% | 3.81% | 6.61% | 2.89% | 1.33% | 1.06%
Cc1ccc(C(=O)NC2CCCCC2)cc1-c1ccc(C(=O)NCC2CC2)cc1 | 3.11% | 2.04% | 3.76% | 2.45% | 4.53% | 1.79% | 3.75% | 1.78% | 3.37% | 2.72% | 1.73% | 3.79% | 6.99% | 10.6% | 14.3% | 1.02% | 0.13% | 1.18% | 0.87% | 0.94%
COc1cccc(-n2ncc3c(N/N=C/c4cccc(F)c4)ncnc32)c1 | 1.49% | -0.8% | 17.9% | 16.8% | 13.8% | -0.23% | 5.33% | -5.62% | -4.52% | 1.19% | 4.81% | 1.22% | 2.49% | 0.53% | 8.49% | 6.62% | 37.9% | 2.52% | 7.42% | -0.78%
COC(=O)Nc1nc2cc(Oc3cccc(NC(=O)Nc4cc(C(F)(F)F)ccc4F)c3)ccc2[nH]1 | 1.25% | -0.47% | 1.35% | 1.84% | -1.52% | -1.63% | -2.33% | -0.22% | -0.18% | -2.03% | 2.36% | 13.2% | 68.6% | 0.87% | 1.45% | -1.54% | 1.41% | -1.86% | -4.32% | -1.19%
CCn1c(-c2nonc2N)nc2c(C#CC(C)(C)O)nc(OC[C@@H](N)c3ccccc3)cc21 | 3.03% | 0.59% | 0.29% | -0.32% | 0.02% | 0.79% | -0.34% | -0.1% | 1.72% | -1.24% | -2.13% | 4.51% | 12.2% | 0.44% | 3.81% | -1.04% | -2.49% | -1.53% | -1.51% | -1.77%
CNC(=O)c1cncc(/C=C/c2c(Cl)cccc2Cl)c1 | -1.76% | -1.91% | 5.69% | 4.95% | 22.8% | 13.5% | 56% | -3.87% | 0.37% | 0.49% | 10.6% | 3.42% | 21.2% | -0.54% | 0.79% | 0.61% | 14.2% | 2.27% | 4.01% | 1.23%
N#Cc1c(NC(=O)c2cccc3ccccc23)sc2c1CCCC2 | -1.11% | 1.28% | 2.44% | 3.61% | 2.91% | 3.4% | 3.17% | -1.4% | 0.24% | 0.06% | 0.21% | 2.55% | 2.6% | – | – | – | – | – | – | –
